Rows were chosen to be rich in hits. Some 9.3% of all compounds tested hit in one or more screens of this group.
SMN2 splice enh: qHTS Assay for Enhancers of SMN2 Splice Variant Expression. HEK293 SMN2-luciferase splicing reporter, luminescence, 30-36 h. 210,000 tested, 2.8% active. Potency, µM (top dose mostly 46.1 µM), for the others: at the highest dose activity change, positive = activation, usual class: activators; further: % of control where 0% means no effect; nearly all actives have a fitted effect of over 55% in size
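HEK293 cells carry an SMN2 […]–luciferase reporter in which exon 7 inclusion puts luciferase in frame. Cells were plated 10-12 h before compound addition, then incubated 30-36 h at 37C. ONE-Glo luminescence was read; sodium butyrate at 4.5 mM final served as control.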
ELG1 genotox: qHTS screen for small molecules that induce genotoxicity in human embryonic kidney (HEK293T) cells expressing luciferase-tagged ELG1 | 330,000 tested, 1.3% active | HEK293T ELG1-luciferase reporter, luminescence, 16 h | Potency, µM (top dose mostly 46 µM), for the others: at the highest dose activity change, positive = activation, most hits filed as activators | AID 504466, 2011; further: % of control where 0% means no effect; nearly all actives have a fitted effect of over 60% in size
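After overnight (16 hr) compound treatment at 37 °C, ELG1-luciferase HEK293T cells were lysed with ONE-Glo; luminescence quantified 30 min later at room temperature.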
FLuc counter: qHTS profiling assay for firefly luciferase inhibitor/activator using purifed enzyme and Km concentrations of substrates (counterscreen for miR-21 project) | purified FLuc, Km substrates, luminescence inhibition | AID 588342, 2011 | Potency, µM (highest dose often 57.5 µM), for inactives: at the highest dose activity change, negative = inhibition, hits mostly inhibitors | 360,000 tested, 6.9% active | Luciferin 4-monooxygenase (Photinus pyralis), P08659;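 further: plate controls were vehicle for no effect and reference inhibitor for full effect; nearly all actives have a fitted effect of over 55% in size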
Target sequence (P08659 whole entry, looked up): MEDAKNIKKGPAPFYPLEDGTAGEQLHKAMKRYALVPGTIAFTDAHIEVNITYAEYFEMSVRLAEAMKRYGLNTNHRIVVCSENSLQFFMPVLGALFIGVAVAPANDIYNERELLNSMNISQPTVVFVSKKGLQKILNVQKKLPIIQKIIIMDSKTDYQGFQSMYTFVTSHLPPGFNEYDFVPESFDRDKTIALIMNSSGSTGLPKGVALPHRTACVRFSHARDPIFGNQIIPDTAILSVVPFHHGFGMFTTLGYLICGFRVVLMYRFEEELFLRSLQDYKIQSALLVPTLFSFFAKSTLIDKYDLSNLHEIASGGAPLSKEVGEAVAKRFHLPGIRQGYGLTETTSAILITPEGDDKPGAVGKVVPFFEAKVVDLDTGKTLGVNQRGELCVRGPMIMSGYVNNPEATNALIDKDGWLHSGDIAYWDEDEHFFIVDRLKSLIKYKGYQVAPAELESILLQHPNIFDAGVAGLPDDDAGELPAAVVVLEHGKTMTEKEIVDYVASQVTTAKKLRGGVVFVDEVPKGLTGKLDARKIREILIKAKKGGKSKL
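Purified P. pyralis luciferase (10nM final) with 10uM D-luciferin and 10uM ATP (Km levels) in 50mM Tris acetate pH 7.5, 10mM Mg acetate, 0.01% Tween-20, 0.05% BSA; qHTS 6-point titration, ~60 µM downward; luminescence read.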
Rab9 promoter act: qHTS Assay for Rab9 Promoter Activators; 320,000 tested, 2.8% active; Huh7 Rab9 promoter-luciferase reporter, luminescence, 24 h; AID 485297, 2010; Potency, µM (series often up to 9.22 µM), for inactives: at the highest dose activation, negative = inhibition, most hits filed as activators; further: % of control where 0% means no effect; nearly all actives have a fitted effect of over 60% in size
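Huh7 reporter line, Rab9 promoter upstream of luciferase. Compound exposure 24 h at 37 °C in reduced-serum medium with 10% FBS. Read-out: luminescence.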
NPC1 promoter act: qHTS Assay for NPC1 Promoter Activators; Huh7 NPC1 promoter luciferase reporter, 24 h; Potency, µM (doses to about 9.22 µM), for the others: at the top dose activation, usual class: activators; 320,000 tested, 2.4% active; AID 485313, 2010; further: % of control where 0% means no effect; nearly all actives have a fitted effect of over 60% in size
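Luciferase expression driven by the NPC1 promoter was measured in stably transfected Huh7 cells after a 24 h compound incubation, using a luciferase reagent and a luminescence read.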
ELG1 repair inh: qHTS screen for small molecules that inhibit ELG1-dependent DNA repair in human embryonic kidney (HEK293T) cells expressing luciferase-tagged ELG1 | 330,000 tested, 2.3% active | HEK293T ELG1-luciferase reporter, luminescence, 16 h; DNA damage induced by 5-fluorouridine | Potency, µM (top dose mostly 46.1 µM), for inactives: at the highest dose activity change, negative = inhibition, most hits filed as inhibitors; further: on the % scale 0 is the no-effect control and ±100 the full control effect; nearly all actives have a fitted effect of over 55% in size
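5-Fluorouridine DNA damage + compound/DMSO, 2,000 cells/well, 16 h, 37 °C/5% CO2. ONE-Glo, 30 min RT, luminescence. Readout = decrease in reporter signal.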
Numbers without * were called inactive; ? = inconclusive; . = no result shown; [ ] = another dose, or the depositor's remark. The call rests on the fitted dose curve; in most records, active means well fitted curve in the direction sought with a large enough effect; inconclusive means small, poorly fitted or top-dose-only effect, or another doubt; inactive means no such curve, though single readings can be large; an effect the other way counts as inactive or inconclusive. Potency means the concentration at half of the fitted maximal effect.

SMILES	SMN2 splice enh	ELG1 genotox	FLuc counter	Rab9 promoter act	NPC1 promoter act	ELG1 repair inh
CCOc1ccc(Nc2nc(N)nc(CN3CCN(c4ccccc4F)CC3)n2)cc1	-27%	-12%	2%	-7%	-2%	16µM*
CCC(C)(C)C1CCC(=NNc2nc3ccccc3[nH]2)CC1 (configuration not stated)	1%	2%	12µM*	7%	6%	10%
CC(=O)NC1C(O)C[C@@](O)(C(=O)O)OC1[C@@H](O)C(O)CO (some centres not stated)	-5%	.	.	.	.	.
Cc1cc2c(C)nc(Cc3ccccc3)nc2o1	8%	1%	2%	5%	0%	18µM*
COc1cc(/C=N/Nc2cccc(C)c2)cc(Br)c1O	-6%	5%	?	7%	1%	-14%
CC(/C=C1\SC(=Nc2cccnc2)NC1=O)=C\c1ccccc1	.	-7%	?	-15%	-26%	-18%
c1ccc(-c2cccs2)nc1	.	-2%	5%	0%	1%	-13%
COC(=O)c1ccc(-c2nc3ccccc3o2)cc1	?	?	1.9µM*	0.63µM*	3.5µM*	?
COc1ccc(NC(=O)Cn2c(=O)n(CCc3ccccc3)c(=O)c3ccccc32)cc1	6%	.	5%	.	.	.
CCSC1=C(C#N)C2(CCCCC2)C(C#N)=C(N)N1	-13%	-1%	6µM*	13%	-5%	1%
CCc1nonc1NC(=O)c1oc2ccc(Br)cc2c1C	-1%	10%	0%	24%	21%	?
Cc1ccc2nc(-c3ccc(SCC(=O)Nc4nnc(C)s4)nc3)[nH]c2c1	14µM*	?	0.6µM*	2.8µM*	2.5µM*	?
CN(C)S(=O)(=O)c1cccc(NC(=O)CCc2nc3sc4c(c3c(=O)[nH]2)CCCC4)c1	.	-6%	?	-1%	-3%	11µM*
CCCCn1c(N)c(N(CCOC)C(=O)c2ccc3c(c2)C(=O)N(c2cc(C)ccc2C)C3=O)c(=O)[nH]c1=O	.	-1%	0%	1%	1%	3%
CCC(=O)N1CCc2cc(Br)cc(S(=O)(=O)N3CCC(C(=O)NC(C)C)CC3)c21	.	-1%	1%	4%	-1%	?
Cc1cc(C(=O)NC2CCCCC2)c(C)n1-c1ccc(F)cc1	?	5.8µM*	6µM*	2.5µM*	2.8µM*	?
O=c1nc(/C=C/c2ccc(O)c(O)c2)oc2ccccc12	.	21µM*	8.5µM*	?	?	?
O=C(CCC1N=C2c3ccccc3N=C(SCc3cccc(Cl)c3)N2C1=O)NCc1cccs1 (configuration not stated)	.	.	5%	.	.	.
Cc1ccccc1OCCNc1ccc(C(F)(F)F)cc1[N+](=O)[O-]	-3%	1%	?	10%	0%	23%
C=CCn1c(C)cc(C(=O)CSc2n[nH]c(N)n2)c1C	?	15µM*	19µM*	19%	24%	?
Cc1cc(N2CC(C(=O)Nc3nccs3)CC2=O)ccc1C(C)C (configuration not stated)	.	-4%	11µM*	13%	1%	0%
COc1ccccc1C(=O)COC(=O)CN1C(=O)c2ccccc2C1=O	.	1%	-2%	2%	-5%	2%
c1ccc(OCc2nc(-c3ccncc3)no2)cc1	.	10%	?	?	14%	?
Cc1c(C(=O)Nc2ccccc2C(=O)N2CCCC2)cccc1[N+](=O)[O-]	-17%	-7%	-2%	-1%	-9%	6%
CCN(CC)S(=O)(=O)c1ccc(OC)c(NC(=O)/C=C/c2ccco2)c1	.	-7%	-12%	0%	8%	23µM*
SMILES	SMN2 splice enh	ELG1 genotox	FLuc counter	Rab9 promoter act	NPC1 promoter act	ELG1 repair inh
O=C(/C=C/c1ccccc1)Nc1nc(-c2ccncc2)cs1	-75%	-1%	2.7µM*	-6%	1%	?
CC(C)(C)[C@]1(O)CCN2CC3c4ccccc4CCc4cccc(c43)[C@@H]2C1 (some centres not stated)	-38%	.	.	.	.	.
Clc1ccccc1Nc1ncnc2c1nc1n2CCCCC1	.	.	17µM*	.	.	.
OCC(O)C1OC(Nc2ccc(Cl)cc2)C(O)C1O (configuration not stated)	.	6%	-5%	3%	2%	-14%
CCN(CC(=O)Nc1c(F)cccc1F)C(=O)c1cc([N+](=O)[O-])ccc1N1CCCCC1	.	-3%	10%	-2%	1%	-11%
O=S(=O)(c1ccc(F)cc1)N1CCN(S(=O)(=O)c2cccs2)CC1	.	14%	0%	3%	-4%	28%
CC(C)(C)c1ccc(/C=C2/SC(N3CCCC3)=NC2=O)cc1	.	3%	12µM*	11%	-3%	1%
CCOc1ccc2nc(NC(=O)CN3CCC(n4nnc5cc(F)ccc54)CC3)sc2c1	-73%	-44%	?	-9%	0%	9.2µM*
COc1ccc(-c2cc(C(=O)Oc3ccc(C)cc3)c3cc(C)ccc3n2)cc1	-3%	.	-17%	.	.	.
COCC(C)NC(=O)c1cc(-c2ccc(O)cc2)on1 (configuration not stated)	9%	?	-20%	25%	27%	?
O=C(Nc1ccc(-n2ccc(C(F)(F)F)n2)cc1)Nc1cccc(Cl)c1	.	-1%	11µM*	26%	19%	?
